These results are taken from PubChem BioAssay (NCI).

The structures appear in SMILES notation. About 83,000 compounds went through this panel and 20% of them were active in at least one assay; those are over-represented in the sample as a whole.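 Growth was measured after 48 h exposure to one concentration of compound in 96-well plates. Values under 10 count as active.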 Activity calls are given as the source filed them.

The subject of the assay is MCF7 breast. The experiment in a line: NCI-60 one-dose screen, 48 h (100 = growth as untreated, 0 = no growth, -100 = all killed). The settings on record: 10 µM unless noted. On the procedure:
Growth inhibition of the MCF7 human tumor cell line is measured as a screen for anti-cancer activity. Cells are grown in 96 well plates and exposed to the test compound for 48 hours. Compounds are tested at a single concentration, which is 10^-5 M for most compounds. The reported endpoint is percent growth (GI% or GIPRCNT), where numbers from 0 - 100% represent growth inhibition, and numbers from -100% - 0 represent cell death. For example, a value of 40 represents 60% growth inhibition. A value of 0 means no net growth occurred over the course of the experiment. A value of -40 indicates 40% of cells at the beginning of the experiment died by the end of the experiment. A value of -100 means all cells are dead at the end of the experiment.
NCI-60 Human Tumor Cell Lines Screen was performed using the standard one-dose NCI protocol, which is described in more detail at https://dtp.cancer.gov/discovery_development/nci-60/default.htm.
Compounds with GIPRCNT values below 10 were considered active. Activity score was based on GIPRCNT using the following formula: […]
Score is 0 for GIPRCNT values of 100 or above, 50 for GIPRCNT values of 0, and 100 for GIPRCNT values of -100.
For `C=C(C)[C@@H]1CC[C@]2(CN)CC[C@]3(C)[C@H](CC[C@@H]4[C@@]5(C)CCCNC(C)(C)[C@@H]5CC[C@]43C)[C@@H]12`, the growth is -66.1% (active).
For `COc1ccc(C(=O)CSc2nc(-c3cc(OC)ccc3OC)cc(-c3ccc(Cl)cc3)c2C#N)cc1` the value was 46.5% (inactive); for `Cc1ccc(S(=O)(=O)Nn2c3c(cc(-c4nc5ccccc5s4)c2=O)CCCCCC3)cc1`, 91.3% (inactive).
On to `CN(C)CCn1c2ccc(Br)cc2c2nc3ccccc3nc21`, for which the growth was 19.7% (inactive).
`Cc1ccc(/C=C(/C#N)n2nnc3cccc(F)c32)cc1`: the growth is 13.5% (inactive).
On to `O=C(Nc1cccc(C(=O)N2CCc3ccc(Cl)cc32)c1)c1ccco1`, for which the growth was 21.6% (inactive).
Turning to `CCN1Cc2nc3sc(C)c(C)c3c(=O)n2C=C1C`, the growth was -41.8% (active).
Turning to `O=C1Nc2cc(-c3ccc(NC(=O)C4CC4)cc3)ccc2/C1=C/c1ccc[nH]1`, the growth is 12.8% (inactive).
In the case of `CC(=O)Nc1ccc(-c2ccc3c(c2)NC(=O)/C3=C\c2ccc[nH]2)cc1`, the growth is 9.83% (active).
In the case of `Cc1ccc(/C=N/NC(=O)CSc2nc3ccccc3c(=O)n2Cc2ccc(S(N)(=O)=O)cc2)cc1`, the growth is 59.4% (inactive).
Regarding `CCCCOc1ccc(/C=N/Nc2cc(C)nc3ccc(Br)cc23)cc1`, the growth is -52.1% (active).
For `N#C/C(=C\c1cccc(C#N)c1)c1ccccc1`, the growth was 105% (inactive).
To `CCc1c(Cl)nc(N)nc1Nc1ccc(C)c(C)c1` belongs 83.1% (inactive).
Take `CCCCCN1C=C/C(=C\C(=O)N(C)c2ccc(OC(F)(F)F)cc2)c2ccccc21`: the growth was 88.7% (inactive).
Regarding `N=C(N)c1ccc(OCCCCCCCCCCOc2ccc(C(=N)N)cc2)cc1`, the growth is -71.7% (active).
As to `COc1ccc(C(=O)c2cc(C)c(OC)c(C)c2)c(OC)c1N(C(=O)CCl)C(=O)CCl`, the growth was 14% (inactive).
For the compound `O=C1c2cccc3c(-c4ccc5c(c4)ncn5C4CCCCC4)ccc(c23)C(=O)N1CCO`, the growth is 97.8% (inactive).
As for `c1ccc(Cn2cnc3ccc(-c4nc(-c5ccc6c(c5)ncn6C5CCCCC5)cn5ccnc45)cc32)cc1`, the growth was 2.03% (active).
Take `CCOC(=O)[C@@H]1CCCN(S(=O)(=O)c2ccc(S(=O)(=O)N(CC)CC)c(F)c2)C1`: the growth is 61.8% (inactive).
Turning to `CSc1nc2sc3cccc(Cl)c3n2c(=N)c1C#N`, the growth was 88.4% (inactive).
For `C=C1C(=O)O[C@H]2[C@H]1CC/C(C(=O)NCCCCCNC(=O)/C1=C/CC[C@@]3(C)O[C@H]3[C@H]3OC(=O)C(=C)[C@@H]3CC1)=C\CC[C@@]1(C)O[C@@H]21` the value was 88.2% (inactive); for `CCCC/C=N/NC(=S)NCc1ccccc1`, 87.7% (inactive); for `CC1(C)NCCC[C@]2(C)[C@H]3CC(=O)[C@H]4[C@@H]5C[C@](C)(CO)CC[C@]5(C)CC[C@@]4(C)[C@]3(C)CC[C@@H]12`, 87.3% (inactive).
Regarding `COc1cc2nc(-c3ccc(Cl)cc3)cc(OCCCN3CCOCC3)c2cc1OC`, the growth is 50.2% (inactive).
To `NS(=O)(=O)c1ccc(CCN2C(=O)C3C(C2=O)C2(Cl)C(Cl)=C(Cl)C3(Cl)C2(Cl)Cl)cc1` (stereo not given) belongs 92.5% (inactive).
For `COc1cc(/C=C\c2cc(/C=C\c3ccc(O)c(OC)c3)n(C(=O)COc3ccccc3)n2)ccc1O` the value was 1.3% (active); for `O=C1OC(Cc2ccccc2)C1c1ccccc1` (stereo not given), 98.1% (inactive).
For `COc1cc2oc(-c3cccc(C(=O)Nc4ccc(Cl)cc4)c3)cc(=O)c2c(O)c1OC`, the growth is 80.9% (inactive).
`O=S(=O)(NCCNc1nccc(-c2c(-c3cccc(O)c3)nc3occn23)n1)c1ccc(C(F)(F)F)cc1`: the growth was 67.2% (inactive).
To `CCCCCCNC(=O)Oc1ccc(/C(=C(\C)c2ccccc2)c2ccc(OCCCN(C)C)cc2)cc1` belongs 21.3% (inactive).
`Cn1cc(-c2csc(-c3c[nH]c4ccccc34)n2)c2ccnc(Cl)c21`: the growth was 30.3% (inactive).
For the compound `Brc1ccc2[nH]cc(-c3cncn3CCc3ccccc3)c2c1`, the growth is 48.9% (inactive).
As to `CC(C)N1C(=O)S/C(=C2/SC(=O)N(C(C)C)C2=O)C1=O`, the growth was 97.9% (inactive).
To `COc1cccc(-c2nc3occn3c2-c2ccnc(NCCNS(=O)(=O)c3cccc4ccccc34)n2)c1` belongs 95.5% (inactive); to `C/C(=N\Nc1cc(C)nc2ccc(Br)cc12)c1ccc([N+](=O)[O-])cc1`, 43.9% (inactive); to `CCCNC(=O)Oc1ccc(/C(=C(\C)c2ccccc2)c2ccc(OCCCN(C)C)cc2)cc1`, 21.7% (inactive).
`CC(=O)c1cc2c(N)c(C(=O)Nc3cccc4ccncc34)sc2nc1C`: the growth is 83.7% (inactive).
On to `O=C1Nc2ccc(F)cc2/C1=C\c1c(-c2ccccc2)nc2ccccn12`, for which the growth is 61.3% (inactive).
Consider `CCOc1cccc(-c2nc(N)nc(Nc3ccccc3SSc3ccccc3Nc3nc(N)nc(-c4cccc(OCC)c4)n3)n2)c1`, for which the growth was 70.1% (inactive).
For `O=C(Cc1ccc(/C=C/C(=O)c2nccs2)cc1)Nc1ccccc1` the value was 84.4% (inactive).
